About 22,000 (6.9%) of roughly 320,000 compounds were called active. Roughly 27% stayed inconclusive and do not appear here. Only a selection was taken, and actives are over-represented in it overall. Unmarked numbers belong to inactive results. Calls follow the shape of the dose curve; as a rule, active = well fitted inhibition curve with a large enough effect; inconclusive = small, poorly fitted or top-dose-only effect, or another doubt; inactive = no such curve, though single readings can be large or run the other way.
Assay: Primary qHTS for delayed death inhibitors of the malarial parasite plastid, 96 hour incubation
Conditions: P. falciparum luciferase reporter growth; series mostly up to 28.7 µM; activity change, negative = inhibition: at the top concentration
Summary of the method: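 P. falciparum expressing integrated firefly luciferase grown in erythrocytes (2% hematocrit, 0.05% parasitemia final) with compounds for 96 hours at 37 C, 5% CO2. Growth inhibition read as loss of luminescence after adding luciferase detection reagent.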
% is scaled to controls: 0 for no effect and ±100 for the full control effect; potency is read from the fitted curve at half-maximal effect.

SMILES	activity change, negative = inhibition	Potency
COc1ccc(Cl)cc1NC(=O)CN(C)CC(=O)Nc1ccc2c(c1)OCO2	-0.297%	–
Cc1ccc2[nH]c(=O)c(CC(=O)O)c(-c3ccccc3)c2c1	0.826%	–
CC1CCN(c2nc3c(c(=O)[nH]c(=O)n3C)n2CCCc2ccccc2)CC1	–	10.4 µM (active)
COCCCN1C(=O)c2ccc(C(=O)Nc3ccc(OC)cc3OC)cc2C1=O	25.7% [at 5.75 µM]	–
COc1cc2c(cc1OC)CC(=O)N(CCCN(C)C[C@H]1Cc3cc(OC)c(OC)cc31)CC2	15.7%	–
CCOC(=O)Cc1csc(NC(=O)COc2ccc3c(C)cc(=O)oc3c2)n1	37.9%	–
O=C(NC1CCCC1)C1CC(=O)N(c2ccc(F)cc2)C1 (stereo unspecified)	-9.08%	–
CCC(=O)Oc1cccc(C(=O)Nc2ccc(-c3nnc(-c4ccco4)o3)cc2)c1	–	10.4 µM (active)
CCCCOc1ccc(CSC(=N)N)cc1[N+](=O)[O-]	–	2.33 µM (active)
N#Cc1c(C(F)(F)F)cc(-c2ccccc2)nc1SCC(=O)N1CCOCC1	20.9%	–
CC(C)(C)OC(=O)NCCCCCC(=O)N/N=C/c1coc2ccccc2c1=O	80.7%	–
Cc1ccc(-n2cnc3ncnc(-c4ccccc4)c32)cc1	35%	–
O=C(c1ccc(F)c(S(=O)(=O)N2CCOCC2)c1)N(CCc1ccccc1)Cc1ccccc1	–	2.62 µM (active)
CCC(C)[C@H]1COCCS(=O)(=O)N1Cc1ccc(C)cc1 (stereo partly specified)	84.1%	–
c1ccc(-n2cccc2)c(N2CCCCC2)c1	7.08%	–
COc1ccc(C2CC(c3cccs3)=NN2C(=O)CSc2nnc(N)s2)cc1OC (stereo unspecified)	–	10.4 µM (active)
Cc1ccc(S(=O)(=O)N(C)CC(=O)NC2CCCC2)cc1	-4.78%	–
CCN(CC(=O)NCCc1ccccc1)S(=O)(=O)c1ccc(C)cc1	4.36%	–
COc1ccc(-n2c(O)c(C=NCC(c3ccco3)N3CCCC3)c3ccccc3c2=O)cc1OC (stereo unspecified)	–	10.4 µM (active)
Cc1c(C(=O)NC(C)C2CC3CCC2C3)cccc1[N+](=O)[O-] (stereo unspecified)	0.444%	–
Cc1cc(OCCN2CCCC2)cc(C(C)C)c1	–	10.4 µM (active)
NC(N)=Nc1nc(-c2ccccc2)c2cc(Cl)ccc2n1	51.4%	–
CC(NC(=O)c1ccccc1SCC(=O)N1CCCC1)c1ccccc1 (stereo unspecified)	12.9%	–
CCCNC(=O)c1ccccc1NC(=O)CSCc1ccc(OC)cc1	3.51%	–
Cc1nc2ccc(S(=O)(=O)NC(C(=O)N3CCCCCC3)C(C)C)cc2s1 (stereo unspecified)	-2.11%	–
N=c1c2c3c(sc2ncn1N)CCCC3	-21.6%	–

SMILES	activity change, negative = inhibition	Potency
O=C(c1ccccc1)N1CCN(C(=O)N2CCCCC2)CC1	10.7%	–
Cc1cccc(-c2oc3ccc(-c4ccc5c(c4)OCO5)cc3c2C#Cc2cncn2C)c1	–	1.17 µM (active)
O=C(CNS(=O)(=O)c1ccccc1)N1CCN(C(=O)c2ccco2)CC1	33.3%	–
CC1CCCC(C)N1C(=O)CSc1nnnn1C1CCCC1 (stereo unspecified)	-4.01%	–
CCOC(=O)Cc1cc(=O)[nH]c(/N=C(\N)Nc2ccc(OC)cc2)n1	8%	–
Cc1ccc(NC(=O)c2cc3ccccc3o2)cc1	15.5%	–
NNC(=O)c1ccc(COCC(F)(F)C(F)F)cc1	-23.4%	–
COc1ccc(C2/C(=C(/O)c3ccccc3)C(=O)C(=O)N2c2ncccn2)cc1OC (stereo unspecified)	1.16%	–
Cc1ccccc1-n1c(C)cc(/C=C2\NC(=O)NC2=O)c1C	110%	–
O=C(Cn1nc(Cc2cccnc2)c2ccccc2c1=O)NCC1CCCO1 (stereo unspecified)	–	9.28 µM (active)
COc1ccc(S(=O)(=O)N(C)CC(=O)NCCCN2CCOCC2)cc1Cl	28.2%	–
Cc1cccc(N2CCN(C(=O)c3cccc(S(=O)(=O)N4CCc5ccccc5C4)c3)CC2C)c1 (stereo unspecified)	–	11.7 µM (active)
CCCCCCn1cc(C(=O)O)c(=O)c2cc(F)c(N3CCCCC3)cc21	-5.73%	–
CCc1ccc(S(=O)(=O)Nc2ccc(C)c(NS(C)(=O)=O)c2)cc1	4.07%	–
Cc1ccc(S(=O)(=O)N(C)CC(=O)NCC(c2ccc(F)cc2)N2CCOCC2)cc1 (stereo unspecified)	–	10.4 µM (active)
COc1cccc(C2CC(c3ccccc3)=NN2S(=O)(=O)c2ccccc2)c1OC (stereo unspecified)	-2.15%	–
C=CCN(C(=O)Nc1ccc2oc(C)nc2c1)c1ccccc1	35.4%	–
O=C(O)CN1c2cccc3cccc(c23)S1(=O)=O	16.1%	–
COc1ccc(-n2nc(C(=O)NCC(=O)N3CCCCCC3)c3ccccc3c2=O)cc1Cl	–	2.33 µM (active)
COc1ccccc1C1CCN(C(=S)Nc2ccc(Br)cc2)CC1	22.2%	–
O=C(NCc1ccccn1)C1CCN(S(=O)(=O)c2ccc(Br)cc2)CC1	21.9%	–
Cc1ccc(-n2c(C)cc(/C=N/Nc3ccc([N+](=O)[O-])cn3)c2C)c(C)c1	–	10.4 µM (active)
Nc1nnn(CC(=O)N/N=C/c2ccccc2)n1	5.79%	–
O=C1c2cccc3cccc(c23)C(=O)N1CCCCCc1n[nH]c(=S)o1	21.4%	–
N#CC1=C(N)OC2=C(C(=O)CCC2)C1C1CC=CCC1 (stereo unspecified)	40.6%	–
O=C1OCC2=C1C(c1ccccc1)CC(=O)N2c1cccc(F)c1 (stereo unspecified)	41%	–

SMILES	activity change, negative = inhibition	Potency
CC(=O)OC(C(=O)NCCc1ccccc1)c1cccnc1 (stereo unspecified)	20.2%	–
CC1=NN(C(N)=S)C(=O)C1N=Nc1cc(Cl)ccc1Cl (stereo unspecified)	16.9%	–
CCOC(=O)c1c(NC(=S)Nc2ccccc2)sc2c1CCN(C)C2	1.12%	–
Nc1nnc2c(C(F)(F)F)nc3ccccc3n12	37.9%	–
CC(C)[C@H](NC(=O)N1c2ccccc2NC(=O)[C@@H]1C(C)C)C(=O)N[C@H](C(=O)O)c1ccccc1	–	8.28 µM (active)
COc1ccc(-c2nc3n(c(=O)c2C#N)CCS3)c(OC)c1	37.4%	–
Cc1cccn2c(=O)c(/C=C(\C#N)C(N)=O)c(N3CCCCCC3)nc12	-27%	–
CC(C)(C)c1ccc(NC(=O)COC(=O)CCc2nc3ccccc3c(=O)[nH]2)cc1	20.8%	–
Cc1cc(NC(=O)c2ccccc2C)no1	-28.3%	–
Cc1c(C(C)CCCO)oc(=O)c2c1Oc1c(C)c(C(C)C[C@@H](C)O)oc(=O)c1C2 (stereo partly specified)	-32.3%	–
COc1cccc2sc(NNC(=O)c3nc4ccccc4s3)nc12	–	9.28 µM (active)
COc1ccc(/C(C)=N\NC(=O)c2ccc(-c3ccccc3)cc2)c(F)c1	–	10.4 µM (active)
COc1cc(OC)c(S(=O)(=O)Nc2ccccc2C(=O)O)cc1S(=O)(=O)Nc1ccccc1C(=O)O	-13.4%	–
CCCCn1c(N)c(N(CCOC)C(=O)c2cccc(S(=O)(=O)N(C)c3ccccc3)c2)c(=O)[nH]c1=O	-3.71%	–
Cc1ccc(S(=O)(=O)N2CCN(C(=O)c3ccc(-n4cncn4)c([N+](=O)[O-])c3)CC2)cc1	-5.29%	–
CCOCCc1nn2c(=O)cc(CSCC(=O)Nc3cccc(C)c3C)nc2s1	43.5%	–
Cc1ccc(N(C(=O)c2snc(C(N)=O)c2N)C(C(=O)NCC2CCCO2)c2c[nH]c3ccccc23)cc1 (stereo unspecified)	0%	–
O=C(OCCN=C1NS(=O)(=O)c2ccccc21)c1cccc([N+](=O)[O-])c1	48.1%	–
Cc1ccc(C(=O)Nc2ccc3c(c2)OCO3)cc1S(=O)(=O)N1CCCCC1	46.5%	–
CCCn1nnc(NC(=O)COc2ccc(CC)cc2)n1	5.36%	–
COc1ccc(NC(=O)CC2C(=O)NC3CCCCC3N2C(=O)c2ccc(F)cc2)cc1 (stereo unspecified)	-0.568%	–
CN1CCN(Cc2nc3c(c(=O)n(C)c(=O)n3C)n2Cc2cccc3ccccc23)CC1	2.21% [at 5.75 µM]	–
COc1ccccc1-n1c(-c2cc(-c3ccco3)[nH]n2)n[nH]c1=S	1.29%	–
S=C(NCc1ccco1)NCc1ccccc1Cl	41.9%	–
O=[N+]([O-])c1cccc2ncccc12	2.85%	–
COc1ccccc1NC(=O)CCC(=O)N1CC(C)Oc2ccc(C)cc21 (stereo unspecified)	7.94%	–

SMILES	activity change, negative = inhibition	Potency
Cc1ccc(-c2noc(CCC(=O)Nc3ccccc3N3CCN(C)CC3)n2)cc1	-10.9%	–
CC(=O)N1c2ccc(S(=O)(=O)N3CCCC(C(=O)Nc4cccc(Cl)c4)C3)cc2CC1C (stereo unspecified)	-15.3%	–
Nc1nnnn1/N=C/c1cccs1	–	1.85 µM (active)
O=C(NCc1ccccn1)c1c(O)c2c([nH]c1=O)CCCC2	–	7.38 µM (active)
O=C(N=C1SC2CS(=O)(=O)CC2N1c1cc(Cl)ccc1Cl)C1CC1 (stereo unspecified)	27.7%	–
COC(=O)c1ccc(N2CCOCC2)c(NC(=O)c2ccc(Br)o2)c1	33.6%	–
Cc1ccc(C)c2[nH]c(=O)c(CN(Cc3cccnc3)C(=S)NCc3ccco3)cc12	–	3.7 µM (active)
Cc1[nH]c2ccccc2c1C(=O)CSCC(=O)O	-26.8%	–
CCC(=C/c1sc2ccc3ccccc3c2[n+]1C)/C=C1\Sc2ccc3ccccc3c2N1C	–	9.28 µM (active)
COc1ccccc1N1CCN(C(=O)c2ccc(NC3=NC4CS(=O)(=O)CC4S3)cc2)CC1 (stereo unspecified)	–	10.4 µM (active)
CC(C)(CNC(=O)c1cc(=O)[nH]c2ccccc12)N1CCOCC1	-11.1%	–
O=C(CCSc1ccccc1)N1CCN(c2ccccc2F)CC1	18.7%	–
COc1cccc(C(=O)n2ccc(-c3cccs3)n2)c1	0%	–
CC(=O)Nc1cccc([N+](=O)[O-])c1	-0.229%	–
COc1ccc(CCOC(=O)CNC(=O)c2ccc(Cl)cc2Cl)cc1	-13.4%	–
Cc1ccc(-c2nnc(Nc3ccc(C(=O)N(C)C)cc3)c3ccccc23)cc1S(N)(=O)=O	-0.164%	–
C/C=C/c1ccc(OCC(=O)OCC(=O)Nc2c(C)nn(-c3ccccc3)c2C)c(OC)c1	9.93%	–
CC(C)CCNC(=O)c1ccc2c(Cl)c3c(nc2c1)CCC3	34%	–
Cc1ccc(OCCCC(=O)Nc2ccc3c(c2)OCCO3)cc1	37.2%	–
Cn1c(Nc2ccccc2)cc(=O)n(C)c1=O	11.9%	–
Cc1ccc(F)cc1NC(=O)c1ccc2c(c1)OCO2	42.7%	–
O=C(COC(=O)c1ccc(Cl)nc1)NCc1cccs1	–	2.33 µM (active)
CCOC(=O)c1nnn(-c2nc(OC)nc(N(C)C)n2)c1-c1ccccc1	–	2.33 µM (active)
